High-throughput results (PubChem)
HCMV antiviral – human cytomegalovirus inhibition; HFF cells, HCMV-luciferase reporter, 72 h; active compounds read low; activity change, negative = inhibition, % at 57.5 µM; AID 1259415; 4.5% of 410,000 active; in the data active = activity change below about -60%; inconclusive = no clear call, values can overlap the other calls; inactive = above about -39%
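Luciferase read-out from HCMV-luciferase-infected HFFs (MOI 1 PFU/cell) 72 h post infection at 37C; compounds added after 16 h cell attachment; activity normalized between buffer-only basal and Salinomycin (10uM) inhibitor controls.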
HCV inhibitor – inhibitors of hepatitis C virus infection; Huh7.5.1 HCVcc-Cre infection, luciferase reporter, 44 h; Potency, µM (top dose mostly 41.8 µM), inactives show top-dose activity change, negative = inhibition, actives largely listed as inhibitors; 3.4% of 340,000 active; also: potency is read from the fitted curve at half-maximal effect
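Infectious HCVcc-Cre (~0.5 moi) was added to cells just after compound, with cells seeded 4 h earlier at 1,000 per well. Luciferase activity after 44 h culture reported infection; substrate was incubated 15 min at room temperature before reading.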
Pf growth 96h – P. falciparum growth inhibition at 96 hour, primary screen for plastid delayed-death inhibitors; P. falciparum luciferase reporter growth, 96 h; Potency, µM (doses to about 28.7 µM), without a hit: at the highest dose activity change, negative = inhibition, actives largely listed as inhibitors; 6.9% of 320,000 active; AID 504834; also: potency is read from the fitted curve at half-maximal effect
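Erythrocytes infected with luciferase-expressing P. falciparum were dispensed at 2% hematocrit and 0.05% parasitemia (final), then incubated with compounds 96 hours at 37 C in 5% CO2. Luminescence after detection reagent addition reported growth.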
Pf growth 48h – P. falciparum growth inhibition at 48 hours (one generation). AID 504832. Potency, µM (titrated, usually from 28.7 µM), without a hit: at the highest dose activity change, negative = inhibition, usual class: inhibitors. 5.9% of 310,000 active. P. falciparum luciferase growth in erythrocytes, 48 h; also: potency is read from the fitted curve at half-maximal effect
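Luciferase-expressing parasites in RBCs, 2% Hct / 0.1% parasitemia final; RPMI 1640 + 0.5% Albumax; 37 C, 5% CO2, one generation; luminescence read-out, lower signal = inhibition.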
An asterisk follows results filed as active; ? = inconclusive; . = no result given; [ ] = remark or other dose. Compounds with a hit are over-represented: about 13% of the library has one in this group of screens. Unless noted, calls follow the shape of the dose curve; as a rule, active = well fitted inhibition curve with a large enough effect; inconclusive = small, poorly fitted or top-dose-only effect, or another doubt; inactive = no such curve, though single readings can be large or run the other way. % is scaled to controls: 0 for no effect and ±100 for the full control effect.

SMILES	HCMV antiviral	HCV inhibitor	Pf growth 96h	Pf growth 48h
COc1cc(Nc2cc3[nH]c(-c4ccccc4)cc3cn2)cc(C(F)(F)F)c1	-11	.	.	.
Cc1nc(C)c(-c2ccc(SCc3ccc([N+](=O)[O-])cc3)nn2)s1	?	32µM*	?	-1%
CCOc1ccc(NC(=O)c2ccco2)c([N+](=O)[O-])c1	19	2%	0.59µM*	200%
CCOC(=O)c1c(CN2CCCCC2)n(C)c2cc(Br)c(O)c(CN(C)C)c12	.	-3%	12µM*	.
Cc1ccc(-n2nc(C)c3c(C)c(CCC(=O)NCc4ccc(Cl)cc4)c(C)nc32)cc1	-27	.	.	.
Cn1c2c(c(=O)n(C)c1=O)[C@@]1(C(=O)Nc3ccccc31)C(C#N)=C(N)O2	19	8%	13µM*	?
CCN(CC)c1nc2ccccc2n(Cc2cccc(OC)c2)c1=O	1	-18%	1.5µM*	?
CC(C)CNC(=O)c1ccc(Cl)c(NC(=O)COc2ccccc2)c1	.	.	?	-9%
COc1ccc(NC(=O)Cn2ncc3c2-c2ccccc2OC3)cc1Cl	-12	.	.	.
Cc1nc2nc(CNC(=O)OC(C)(C)C)nn2c(C)c1CCC(=O)NCc1ccc(F)cc1	-9	.	.	.
CCCCCn1c(=N)c(S(=O)(=O)c2ccccc2)cc2c(=O)n3cccc(C)c3nc21	8	.	.	.
CCOc1ccc2nc(N3CCCC(C(=O)Nc4ccc(OC)cc4)C3)sc2c1 (centres undefined)	48	.	.	.
CCCCC(=O)OC1=C(C(=O)c2ccccc2)N(CCC)S(=O)(=O)c2ccccc21	-86*	.	.	.
O=S(=O)(c1ccccc1)N1CCN(c2ncccn2)CC1	-8	-9%	.	4%
CN(Cc1ccccc1)C(=O)CCC1CCN(S(=O)(=O)N(C)C)CC1	54	9%	?	6%
COc1ccc(CNc2nc3c(c(=O)n(Cc4ccc(Cl)cc4)c(=O)n3C)n2C)cc1	?	?	?	2.6µM*
COc1ccc(CCNC(=O)c2c[nH]c3ccccc3c2=O)cc1OC	31	?	-25%	?
O=C(NCc1ccccc1)c1cccc(COc2ccc3c(c2)CCC3)c1	148	-9%	-1%	278%
Cc1ccccc1CN(C)CC(=O)Nc1cccc(S(=O)(=O)N(C)c2ccccc2)c1	7	?	?	?
Cc1cccc(C(=O)NCc2nnc(SCC(=O)NC3CCCC3)n2C)c1	-29	16%	7%	18%
COc1ccccc1CCNC(=O)C(=O)Nc1cc2c3c(c1)CC(=O)N3CCC2	-23	?	1µM*	1.2µM*
Nc1c(Cl)cc(-c2csc(N3CCCC3c3nc4cc(Cl)c(Cl)cc4n3CCCO)n2)cc1Cl (centres undefined)	17	2µM*	.	.
CCNC(=O)NC1(C(=O)Nc2ccc3c(c2)CCC3)CCCCC1	60	7%	2.9µM*	1%
COc1ccc(S(=O)(=O)Nc2cc(Sc3ncn[nH]3)c(O)c3ccccc23)cc1	-78*	32µM*	2.9µM*	.
CCCS(=O)(=O)N1CCCC(C(=O)NCCN(CC)c2ccccc2)C1 (centres undefined)	-38	-8%	13µM*	?
SMILES	HCMV antiviral	HCV inhibitor	Pf growth 96h	Pf growth 48h
C[C@@H]1CN([C@H](C)CO)C(=O)c2ccccc2-c2ccccc2CO[C@@H]1CN(C)C(=O)Nc1ccccc1	-21	.	.	.
C(=Cc1c[nH]c2ccccc12)c1ccc2ccccc2n1	-92*	5.6µM*	.	.
CC(=O)C1=C(c2ccc(F)cc2)N(C(C)=O)n2c(nnc2C2CCCCC2)S1	8	.	.	.
C=CCN(c1ccccc1)S(=O)(=O)c1cccc(C(=O)Nc2nnc(SCC)s2)c1	-62*	-6%	?	4%
CCCN(CCC)CCNC(=O)c1cc2c(-c3ccc(Cl)cc3)nn(C)c2s1	?	8.9µM*	11%	0.47µM*
CCCOC(=O)c1c(N)sc2c1CCC2	-17	?	?	-3%
C=CCCC1CN(Cc2ccc(OC)cc2)S(=O)(=O)c2c(NCc3cc(OC)c(OC)c(OC)c3)cccc2O1 (centres undefined)	-19	.	.	.
CCN(C(=O)c1cn(CC)c(=O)c2cc(OC)c(OC)cc12)c1ccc(C)c(C)c1	-1	.	.	.
Cn1c(C(=O)N2CCN(c3nc4ccccc4s3)CC2)cc2sccc21	-74*	-12%	28%	-2%
CCCNC(=O)c1ccccc1NS(=O)(=O)c1ccc(OC)c(OC)c1	-4	20%	15%	-10%
O=C(COc1ccc(C(=S)N2CCCC2)cc1)Nc1ccccc1C(F)(F)F	-65*	-18%	?	17%
Cc1ccc(OCCCCn2c(-c3ccc(Cl)cc3)nc3ccccc3c2=O)cc1	34	.	.	.
Cc1nc(N2CCCC2)ncc1C(=O)N1CCN(c2ccccc2F)CC1	6	.	.	.
COc1cc(OC)c2ccc(=O)oc2c1C(CC(=O)N1CCCC1)c1ccc(N(C)C)cc1 (centres undefined)	11	25%	?	?
CCCc1cc(=O)oc2c3c(c4c(c12)OC(C)(C)C=C4)OC(C)C(C)C3O (centres undefined)	-77*	10µM*	10µM*	?
COCCN(C(=O)Cn1nnc2ccccc21)C(C(=O)NC1CCCCC1)c1ccc(OC)cc1OC (centres undefined)	-15	17%	?	?
CC1CCCN(CCCNC(=O)Cn2ncc3c([nH]c4ccccc43)c2=O)C1 (centres undefined)	29	.	.	.
CNC(=O)CSc1nc2cc(S(=O)(=O)Nc3ccccc3OC)ccc2o1	-25	15%	-17%	15%
COc1cccc(CNC(=O)CNC(=S)N(Cc2ccccc2)Cc2ccccc2F)c1	-66*	-18%	1%	12µM*
Cc1ccc(-n2nnnc2SCC(=O)NCC2(N3CCOCC3)CCCCC2)c(C)c1	?	?	?	13µM*
Cc1cccc(NC(c2ccc(C)s2)c2ccc3ccc(C)nc3c2O)n1 (centres undefined)	-95*	?	13%	?
CC(C)CC(=O)O/N=C1\C(=O)N(Cc2ccc(Cl)cc2)c2ccc([N+](=O)[O-])cc21	.	.	5.2µM*	?
O=C1CC(N2CCN(C(c3ccccc3)c3ccccc3)CC2)C(=O)N1Cc1ccc(N2CCCC2=O)cc1 (centres undefined)	-7	5%	15µM*	9.3µM*
